We go through 3 molecules from PubChem BioAssay (NCATS).

Test [1] has as its target Cytochrome P450 3A4 (Homo sapiens) (UniProt P08684). As to the kind of experiment: qHTS Assay for Inhibitors and Substrates of Cytochrome P450 3A4 (AID 884). Note: % is set by controls: 0 for no effect and ±100 for the full control effect; nearly all actives have a fitted effect of over 50% in size. In outline: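 Luminescent readout of luciferin produced by CYP3A4 (20 nM) dealkylation of Luciferin-PPXE, 25 uM (its KM). NADPH-driven reaction ran 60 min at RT after 10 min compound preincubation; data scaled to 57 uM ketoconazole as 100% inhibition.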
(In general: In qHTS, concentration-response curves come from the screen itself.)

A short description of test [2]: Confirmation and Secondary Assay for Modulators of Hemoglobin Beta Chain Splicing at IVS2 654 locus (AID 910).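 Note: HeLa cells stably carrying EGFP split by mutant beta-globin IVS2-654 intron; % of control where 0% means no effect.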 In outline: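 HeLa cells stably expressing EGFP interrupted by β-globin IVS2-654 intron, seeded overnight in Opti-MEM/2% FCS, then treated 2 days at 37 °C. Restored splicing read as total peak GFP intensity per well by laser scanning cytometry (488 nm excitation, 500–520 nm emission); 500 nM antisense PNA as control.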

Test [3] is described as follows: Confirmation and Secondary Assay for Modulators of Hemoglobin Beta Chain Splicing at IVS2 705 locus (AID 930).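 Note: HeLa cells stably expressing the EGFP-705 splicing reporter; GFP fluorescence per well restored by corrected splicing of the IVS2-705 intron in EGFP; % of control where 0% means no effect.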 The essentials:
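HeLa IVS2-705 EGFP reporter cells, 500/well, compound 2 d at 37C; correct splicing yields fluorescent EGFP. Control: 500 nM antisense PNA. Read-out: total peak GFP intensity.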

The nature of test [4]: qHTS Assay for Lipid Storage Modulators (AID 1519; calls by dose curve). As to conditions: Drosophila S3 cells, BODIPY lipid droplet/cell ratio, laser cytometry, cells loaded with oleic acid; for activity change, negative = inhibition: at 57.5 µM (top of the series). The essentials: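 Cells seeded at 5,000 per well were treated with compounds over a concentration series and loaded with oleic acid (400 uM, as added). Lipid droplet fluorescence (488 nm excitation, 500-530 nm channel) was read by laser-scanning cytometry and normalized to 20 uM Triacsin C.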

For test [5], the target named is Ubiquitin carboxyl-terminal hydrolase 1 (Homo sapiens) (UniProt O94782). As to the kind of experiment: Inhibitors of USP1/UAF1: Pilot qHTS (AID 504865).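 Note: rhodamine fluorescence freed from ubiquitin-rhodamine substrate followed over time; top concentration of the series differs between compounds; % is set by controls: 0 for no effect and ±100 for the full control effect; nearly all actives have a fitted effect of over 35% in size.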 The essentials: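 In 50mM HEPES pH 7.8 containing 0.5mM EDTA, 1mM TCEP, 0.1 mg/ml BSA and 0.01% Tween-20, 1nM USP1/UAF1 is exposed to compound for 15 min, then Ub-Rho (150nM final) is added and fluorescence is read over time.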

Test [6] is described as follows: AP1 Signaling Pathway (AID 357; active = well fitted curve in either direction with a large enough effect, not every such curve was filed as active;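 note: ME-180 reporter cells stimulated with EGF at its EC50 level; % is set by controls: 0 for no effect and ±100 for the full control effect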). The note with it: ME-180 AP-1-bla reporter, EGF-induced, beta-lactamase ratio, 5 h; at 7.69 µM (top of the series) unless noted. In outline:
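Cells are seeded overnight, exposed to compound titrations and an EC50 level of EGF for 5 hours at 37 °C, then loaded with CCF4 dye for 2.5 hours. Beta-lactamase activity under the AP-1 element is read as a blue/green ratio.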

In test [7] the target is Cytochrome P450 1A2 (Homo sapiens) (UniProt P05177). As to the kind of experiment: p450-cyp1a2 (AID 410; calls by dose curve; note: potency is the fitted concentration of half-maximal effect;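 for activity change, negative = inhibition: -100% = full effect of reference inhibitor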). In outline: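 Read-out is luminescence from luciferin produced by CYP1A2 demethylation of Luciferin-ME (100uM, at Km). Detection reagent stopped the 60 min NADPH-dependent reaction; signals were normalized to 57 uM furafylline.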
Cytochrome P450 1A2 (Homo sapiens), sequence (P05177 whole entry, looked up): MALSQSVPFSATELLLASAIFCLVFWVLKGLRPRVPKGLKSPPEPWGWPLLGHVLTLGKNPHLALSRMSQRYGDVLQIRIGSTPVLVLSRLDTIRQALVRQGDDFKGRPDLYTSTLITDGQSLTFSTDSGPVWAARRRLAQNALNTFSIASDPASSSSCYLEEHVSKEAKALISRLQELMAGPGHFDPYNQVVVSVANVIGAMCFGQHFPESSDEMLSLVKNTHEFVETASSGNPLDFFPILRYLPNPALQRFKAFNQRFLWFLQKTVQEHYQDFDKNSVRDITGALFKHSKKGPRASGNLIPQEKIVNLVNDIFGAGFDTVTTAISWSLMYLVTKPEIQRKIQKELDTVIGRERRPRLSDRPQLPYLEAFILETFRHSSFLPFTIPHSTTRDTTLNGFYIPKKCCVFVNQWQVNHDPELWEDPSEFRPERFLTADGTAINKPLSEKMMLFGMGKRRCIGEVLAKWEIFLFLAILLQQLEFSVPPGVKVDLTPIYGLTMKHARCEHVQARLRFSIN
A short description of test [8]: NFAT Signaling Pathway (AID 444; active = well fitted curve in either direction with a large enough effect, not every such curve was filed as active;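 note: carbachol stimulus at about its EC50 of 1 µM final; % is set by controls: 0 for no effect and ±100 for the full control effect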). As to conditions: Jurkat NFAT-bla M1, carbachol, beta-lactamase ratio, 5 h; at 7.69 µM (top of the series) unless noted. In outline:
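Jurkat cells with NFAT-driven β-lactamase reporter and co-expressed M1 receptor, stimulated with carbachol (final 1 uM, ~EC50), compound titration, 5 h at 37 °C. CCF4 loaded 1 h at RT; 460/530 nm ratio gave %activity and AC50.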

A short description of test [9]: Stat Signaling Pathway (AID 446; active = well fitted curve in either direction with a large enough effect, not every such curve was filed as active;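 note: ME-180 cervical cancer cells given 40 pM IL-6 alongside compound; SIE-controlled beta-lactamase reporter measured as 460/530 nm FRET emission ratio; % is set by controls: 0 for no effect and ±100 for the full control effect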). As to conditions: ME-180 (cervical carcinoma) SIE beta-lactamase reporter, IL-6 stimulated, 5 h; at 7.69 µM (top of the series) unless noted. The essentials:
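Emission at 460 and 530 nm (excitation 405 nm) reports SIE-controlled beta-lactamase in ME-180 cells. Cells received compound with 40 pM IL-6 for 5 hrs at 37 C; data scaled between 300 pM IL-6 and 125 nM JAK-inhibitor controls.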

The target in test [10] is Glucocorticoid receptor (Homo sapiens) (UniProt P04150). As to the kind of experiment: GR-GFP Redistribution (AID 450;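 active = compounds whose dose series gives a full or clear partial fitted curve of increased nuclear translocation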; note: potency is the fitted concentration of half-maximal effect). As to conditions: U2OS GR-GFP nuclear translocation, laser cytometry, 2 h.
Glucocorticoid receptor (Homo sapiens), sequence (P04150 whole entry, looked up): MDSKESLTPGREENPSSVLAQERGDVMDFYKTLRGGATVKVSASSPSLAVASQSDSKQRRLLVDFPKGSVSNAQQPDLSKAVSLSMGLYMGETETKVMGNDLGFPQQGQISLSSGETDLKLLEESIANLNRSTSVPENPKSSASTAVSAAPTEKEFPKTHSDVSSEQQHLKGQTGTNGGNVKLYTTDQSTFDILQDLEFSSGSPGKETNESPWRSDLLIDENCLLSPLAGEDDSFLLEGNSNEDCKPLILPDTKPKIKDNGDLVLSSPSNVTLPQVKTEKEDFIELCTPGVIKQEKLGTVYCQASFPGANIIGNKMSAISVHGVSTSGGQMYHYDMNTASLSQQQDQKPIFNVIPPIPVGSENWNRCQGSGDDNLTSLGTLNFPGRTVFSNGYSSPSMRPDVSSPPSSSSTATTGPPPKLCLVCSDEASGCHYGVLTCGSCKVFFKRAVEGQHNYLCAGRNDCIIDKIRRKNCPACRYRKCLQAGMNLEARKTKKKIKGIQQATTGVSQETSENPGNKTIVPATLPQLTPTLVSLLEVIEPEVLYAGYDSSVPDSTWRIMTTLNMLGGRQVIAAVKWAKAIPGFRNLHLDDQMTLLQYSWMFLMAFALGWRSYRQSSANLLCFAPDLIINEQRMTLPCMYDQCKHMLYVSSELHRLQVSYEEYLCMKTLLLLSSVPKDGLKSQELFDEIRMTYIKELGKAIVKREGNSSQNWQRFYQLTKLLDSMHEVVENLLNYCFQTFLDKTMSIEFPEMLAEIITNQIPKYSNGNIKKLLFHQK
Test [11] shares this target. As to the kind of experiment: GR-EFC Redistribution (AID 451; calls by dose curve; note: potency is the fitted concentration of half-maximal effect). The note with it: CHO-K1 GR-EFC translocation, beta-gal luminescence, 2 h. In outline:
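CHO-K1 cells expressing nuclear EA and GR-ED fragments of b-gal; compounds titrated up to 46 uM final, 2 h at 37 C. GR nuclear translocation read as complemented b-gal luminescence after 1 h RT detection.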

Test [12] has as its target Mitogen-activated protein kinase 10 (Mus musculus) (UniProt Q61831). As to the kind of experiment: JNK3 AlphaScreen Assay (AID 530; active = well fitted curve in either direction with a large enough effect, not every such curve was filed as active;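 note: kinase came from lysate of stimulated human HepG2 cells; signal reports phosphorylation of biotinylated GST-cJun 1-79 at Ser73 with 10 µM ATP; % is set by controls: 0 for no effect and ±100 for the full control effect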). In outline: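 HepG2 lysate (IL-1b/TNFa pre-activated) + biotin-GST-cJun 1-79 + anti-pSer73 cJun; cpd titration, 15 min RT; ATP 10 uM start; Tris pH 7.6, MgCl2, DTT, vanadate; beads in EDTA buffer; AlphaScreen.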
For orientation: Bead proximity is the source of the signal in Alpha formats.

In test [13] the target is 3',5'-cyclic-AMP phosphodiesterase 4B (Homo sapiens) (UniProt Q07343). As to the kind of experiment: qHTS Assay for Inhibitors of PDE-IV (AID 607; active = well fitted activation curve with a large enough effect in the main read-out, with a control signal flat, not every such curve was filed as active; note: % of control where 0% means no effect). In outline:
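The readout is membrane depolarisation from a cAMP-sensing CNG channel, detected with a potential dye at ex 535/em 590. Cells were HEK293-derived (endogenous PDE-IV) at 1000 cells/well, titrated up to 22.9 uM final.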

Test [14] has as its target Guanine nucleotide-binding protein G(i) subunit alpha-1 (Homo sapiens) (UniProt P63096). As to the kind of experiment: qHTS Assay for Inhibitors of RGS12 GoLoco Motif Activity (Green Fluorophore) (AID 879).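 Note: 0% = labeled peptide with Gαi1 and full inhibition = labeled peptide alone without protein; negative values mean loss of peptide binding seen as reduced polarization.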 The essentials:
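A drop in FITC polarization marked displacement of the FITC-tagged RGS12 GoLoco peptide (10 nM) from Gαi1 (50 nM). Compounds were incubated 10 min at room temperature in Tris pH 7.5 buffer containing 150 mM NaCl, 0.1 mM GDP and 0.05% NP40; unlabeled peptide titration served as control.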

In test [15] the target is Cytochrome P450 2D6 (Homo sapiens) (UniProt P10635). As to the kind of experiment: qHTS Assay for Inhibitors and Substrates of Cytochrome P450 2D6 (AID 891).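 Note: luciferin methyl ether substrate demethylated by CYP2D6 with NADPH regeneration; % is set by controls: 0 for no effect and ±100 for the full control effect; nearly all actives have a fitted effect of over 60% in size.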 The essentials: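 Luminescent read-out of luciferin formed by 5 nM human CYP2D6 demethylating 30 uM Luciferin-ME EGE (Km level) over 60 min at room temperature after NADPH regeneration addition. Data normalized to full inhibition by 1.43 uM quinidine.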

A short description of test [16]: qHTS Assay for Identification of Small Molecule Antagonists for NFkB Signaling Pathway (AID 895; active = well fitted inhibition curve with a large enough effect in the signal ratio, with a control signal flat, not every such curve was filed as active; the % refers to the signal ratio; note: % is set by controls: 0 for no effect and ±100 for the full control effect). In outline:
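ME-180 NFkB-bla cells (beta-lactamase under NFkB response element), plated overnight, treated with compound then 10 pM TNF alpha (about EC50) for 5 hrs at 37 C. LiveBLAzer FRET read at 460/530 nm emission, 405 nm excitation.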

In test [17] the target is Cytochrome P450 2C19 (Homo sapiens) (UniProt P33261). As to the kind of experiment: qHTS Assay for Inhibitors and Substrates of Cytochrome P450 2C19 (AID 899). Note: % is set by controls: 0 for no effect and ±100 for the full control effect; nearly all actives have a fitted effect of over 60% in size. The essentials:
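5 nM human CYP2C19 with 10uM Luciferin-H EGE (at KM) in 50mM KPO4, compound preincubated 10 min at 37C, then NADPH regeneration for 60 min at 37C. Luciferin read by luminescence after detection reagent; normalized to 57uM ketoconazole as full inhibition.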

A short description of test [18]: qHTS Assay for Identification of Small Molecule Agonists for Thrombopoietin (TPO) Signaling Pathway (AID 917). Note: % is set by controls: 0 for no effect and ±100 for the full control effect. In outline: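 Cell-based luciferase reporter screen. Mouse Ba/F3 line stably expressing human TPO receptor; IL-3 removed overnight before plating. Co-treatment with compound and EC50 TPO (26 pM), 24 hrs at 37 C, then luminescence.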
The target in test [19] is Pyruvate kinase (Leishmania mexicana) (UniProt Q27686). As to the kind of experiment: qHTS Validation Assay for Inhibitors of Leishmania Mexicana Pyruvate Kinase (AID 945).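 Note: 0% = DMSO only neutral control wells.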 In outline: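 Eight-point qHTS titrations; enzyme 0.2 nM LmPYK (E451W mutant); substrates 0.5 mM PEP, 0.1 mM ADP; 7 mM MgCl2; 1 h room temperature; PKLight luminescence normalized to neutral control.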
Pyruvate kinase (Leishmania mexicana), sequence (Q27686 2-499 E452W): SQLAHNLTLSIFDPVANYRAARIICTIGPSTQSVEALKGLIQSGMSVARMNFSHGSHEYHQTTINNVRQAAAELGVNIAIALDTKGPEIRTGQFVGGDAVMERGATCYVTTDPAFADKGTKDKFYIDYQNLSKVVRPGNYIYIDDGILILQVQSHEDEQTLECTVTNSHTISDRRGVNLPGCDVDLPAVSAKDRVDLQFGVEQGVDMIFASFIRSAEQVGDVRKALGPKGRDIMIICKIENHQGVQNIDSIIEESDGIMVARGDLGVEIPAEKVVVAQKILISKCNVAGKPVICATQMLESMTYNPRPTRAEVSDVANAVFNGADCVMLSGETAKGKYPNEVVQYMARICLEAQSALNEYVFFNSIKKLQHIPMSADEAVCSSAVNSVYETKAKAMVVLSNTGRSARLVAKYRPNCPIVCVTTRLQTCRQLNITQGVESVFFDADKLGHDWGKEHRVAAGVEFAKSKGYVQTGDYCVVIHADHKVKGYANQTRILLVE

Test [20] has as its target Pyruvate kinase PKM (Homo sapiens) (UniProt P14618). As to the kind of experiment: qHTS Assay for Activators of Human Muscle Pyruvate Kinase (AID 954; active = well fitted curve in the direction sought with a large enough effect, not every such curve was filed as active;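 note: 0% = uninhibited enzyme and -100% = no enzyme or full thiadiazolimine inhibition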). The essentials:
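PKM2, human, >95% pure, 0.1 nM; PEP 0.5 mM (Km), ADP 0.1 mM; 50 mM imidazole pH 7.2, 50 mM KCl, 0.01% Tween 20, 0.05% BSA; 1 h RT; luciferase luminescence readout.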

In test [21] the target is alpha-glucosidase (Oryza sativa, rice) (UniProt Q653V4). As to the kind of experiment: Counterscreen for Glucocerebrosidase Inhibitors: qHTS Assay for Rice alpha-Glucosidase at pH 5.0 (AID 997).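 Note: 0% = full activity with enzyme and -100% = basal without enzyme.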 The essentials: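 Endpoint fluorogenic assay at pH 5.0: compounds (0.7 nM to 77 uM) titrated against 4 nM rice enzyme and 400 uM 4-MU-alpha-glucoside for 20 min at room temperature; NaOH/glycine stop, read ex 365/em 440 nm, Hill-fitted AC50.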
(In general: A counterscreen serves to expose hits that act by an unwanted route or on another target.)

The target in test [22] is Cytochrome P450 2C9 (Homo sapiens) (UniProt P11712). As to the kind of experiment: qHTS Assay for Inhibitors and Substrates of Cytochrome P450 2C9 (AID 883). Note: potency is the fitted concentration of half-maximal effect; nearly all actives have a fitted effect of over 60% in size. The essentials:
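Human CYP2C9 (10nM) with Luciferin-H at 100uM (its KM) in 25mM KPO4; compound preincubated 10 min at 37C, then NADPH regeneration for 60 min at 37C. Luciferin read by luminescence after detection reagent; normalized to 57uM sulphaphenazole as full inhibition.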

For test [23], the target named is Muscarinic acetylcholine receptor M1 (Rattus norvegicus) (UniProt P08482). As to the kind of experiment: qHTS Assay for Antagonists of Acetylcholine Muscarinic M1 Receptor: Kinetic Measurement of Intracellular Calcium Response (AID 943).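 Note: Fluo-4 calcium signal as peak divided by basal fluorescence over 4 min; nearly all actives have a fitted effect of over 75% in size.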 The essentials: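 Quantitative HTS in CHO-M1 (rat receptor) cells: 10 min compound exposure ahead of 100 nM carbachol, Fluo-4 fluorescence followed 4 min, value expressed as peak-to-basal ratio.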
Muscarinic acetylcholine receptor M1 (Rattus norvegicus), sequence (P08482 whole entry, looked up): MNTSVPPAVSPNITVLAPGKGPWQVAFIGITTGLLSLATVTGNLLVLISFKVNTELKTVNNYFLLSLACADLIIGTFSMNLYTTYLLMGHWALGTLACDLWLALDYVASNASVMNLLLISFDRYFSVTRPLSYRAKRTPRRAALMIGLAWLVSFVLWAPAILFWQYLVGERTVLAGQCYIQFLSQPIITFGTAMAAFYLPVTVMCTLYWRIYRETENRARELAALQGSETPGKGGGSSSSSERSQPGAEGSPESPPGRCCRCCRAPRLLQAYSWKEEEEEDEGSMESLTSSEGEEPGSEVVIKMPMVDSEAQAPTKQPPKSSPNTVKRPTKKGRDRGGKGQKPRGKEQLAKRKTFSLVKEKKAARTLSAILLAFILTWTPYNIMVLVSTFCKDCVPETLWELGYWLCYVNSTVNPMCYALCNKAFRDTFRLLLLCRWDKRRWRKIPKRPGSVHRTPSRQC

The target is the same in test [24]. As to the kind of experiment: qHTS Assay for Antagonists of Acetylcholine Muscarinic M1 Receptor: Measurement of IP-One Response (AID 944). Note: nearly all actives have a fitted effect of over 75% in size. The essentials:
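Antagonism was measured as loss of carbachol-driven (EC80) IP1 accumulation in CHO cells carrying rat M1, using a homogeneous IP-One TR-FRET kit read at 620 and 665 nm.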

Where [25] appears, read: measured here: cell count channel max response.
The mark [26] stands for this setting: measured here: lipid channel max response.

Each structure is given as a SMILES string. Values joined by “and” are separate entries in the source; they are usually repeats but may differ in a detail not shown here. Identical values can stand only once. Inconclusive results are not listed. Where a structure was tested more than once in an assay, its records may differ in their call. Active and inactive are the calls of the source. Unless noted, calls come from the whole dose curve; as a rule, active = well fitted curve in the direction sought with a large enough effect; inconclusive = small, poorly fitted or top-dose-only effect, or another doubt; inactive = no such curve, though single readings can be large; an effect the other way counts as inactive or inconclusive. Some results are limits rather than exact numbers.

Cytochrome P450 3A4 (Homo sapiens), sequence (P08684 whole entry, looked up): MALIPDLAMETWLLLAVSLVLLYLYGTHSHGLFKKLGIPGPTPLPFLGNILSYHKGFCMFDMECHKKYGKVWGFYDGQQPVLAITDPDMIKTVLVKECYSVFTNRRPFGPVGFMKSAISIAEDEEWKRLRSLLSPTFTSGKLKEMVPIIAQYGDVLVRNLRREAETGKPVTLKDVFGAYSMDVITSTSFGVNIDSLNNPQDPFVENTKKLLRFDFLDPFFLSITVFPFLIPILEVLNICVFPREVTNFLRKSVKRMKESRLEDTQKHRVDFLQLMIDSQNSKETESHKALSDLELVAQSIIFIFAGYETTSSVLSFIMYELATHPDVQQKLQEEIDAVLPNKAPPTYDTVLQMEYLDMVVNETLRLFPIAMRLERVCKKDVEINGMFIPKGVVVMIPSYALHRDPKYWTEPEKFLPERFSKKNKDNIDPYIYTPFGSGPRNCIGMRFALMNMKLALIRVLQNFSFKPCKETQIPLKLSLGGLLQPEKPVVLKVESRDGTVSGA
3',5'-cyclic-AMP phosphodiesterase 4B (Homo sapiens), sequence (Q07343 whole entry, looked up): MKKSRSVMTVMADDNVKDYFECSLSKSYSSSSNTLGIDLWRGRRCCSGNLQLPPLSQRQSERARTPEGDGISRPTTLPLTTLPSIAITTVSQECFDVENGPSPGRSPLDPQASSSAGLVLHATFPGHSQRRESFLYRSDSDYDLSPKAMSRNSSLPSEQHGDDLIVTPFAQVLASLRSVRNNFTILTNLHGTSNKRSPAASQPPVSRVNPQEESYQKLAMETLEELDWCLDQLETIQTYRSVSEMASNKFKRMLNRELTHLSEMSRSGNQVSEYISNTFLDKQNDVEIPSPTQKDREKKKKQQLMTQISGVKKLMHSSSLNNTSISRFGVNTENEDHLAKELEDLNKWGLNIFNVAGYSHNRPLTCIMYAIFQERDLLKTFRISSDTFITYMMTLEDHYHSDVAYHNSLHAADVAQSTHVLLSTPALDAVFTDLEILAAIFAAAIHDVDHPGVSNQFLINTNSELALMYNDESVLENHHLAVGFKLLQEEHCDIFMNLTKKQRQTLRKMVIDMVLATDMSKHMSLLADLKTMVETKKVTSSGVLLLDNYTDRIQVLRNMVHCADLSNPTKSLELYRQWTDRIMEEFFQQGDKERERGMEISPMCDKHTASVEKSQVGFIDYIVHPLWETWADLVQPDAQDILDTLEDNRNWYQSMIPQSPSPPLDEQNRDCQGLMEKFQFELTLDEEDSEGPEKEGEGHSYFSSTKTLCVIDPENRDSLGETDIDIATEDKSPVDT
Guanine nucleotide-binding protein G(i) subunit alpha-1 (Homo sapiens), sequence (P63096 whole entry, looked up): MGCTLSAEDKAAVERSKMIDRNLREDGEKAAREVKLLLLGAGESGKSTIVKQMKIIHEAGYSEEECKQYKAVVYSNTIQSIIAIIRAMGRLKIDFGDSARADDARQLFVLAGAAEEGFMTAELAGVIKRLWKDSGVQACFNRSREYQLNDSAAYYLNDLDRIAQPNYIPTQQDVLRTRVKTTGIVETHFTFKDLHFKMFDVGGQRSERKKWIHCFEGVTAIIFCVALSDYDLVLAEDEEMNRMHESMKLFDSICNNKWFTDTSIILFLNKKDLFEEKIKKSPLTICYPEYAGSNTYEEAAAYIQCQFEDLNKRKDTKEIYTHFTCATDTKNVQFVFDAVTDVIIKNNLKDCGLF
Cytochrome P450 2C19 (Homo sapiens), sequence (P33261 whole entry, looked up): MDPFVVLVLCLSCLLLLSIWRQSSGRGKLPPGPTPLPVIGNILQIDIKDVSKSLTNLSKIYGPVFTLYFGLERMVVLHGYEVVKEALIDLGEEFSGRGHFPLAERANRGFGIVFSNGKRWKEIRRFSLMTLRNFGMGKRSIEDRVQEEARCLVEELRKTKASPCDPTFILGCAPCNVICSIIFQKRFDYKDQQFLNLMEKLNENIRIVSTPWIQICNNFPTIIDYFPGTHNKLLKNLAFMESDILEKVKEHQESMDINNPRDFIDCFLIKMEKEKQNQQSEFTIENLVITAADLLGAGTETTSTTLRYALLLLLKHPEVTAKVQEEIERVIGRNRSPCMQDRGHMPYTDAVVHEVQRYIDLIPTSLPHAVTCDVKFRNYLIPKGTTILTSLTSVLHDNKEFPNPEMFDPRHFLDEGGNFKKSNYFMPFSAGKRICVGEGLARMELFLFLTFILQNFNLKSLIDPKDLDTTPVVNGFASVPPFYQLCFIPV
Pyruvate kinase PKM (Homo sapiens), sequence (P14618 whole entry, looked up): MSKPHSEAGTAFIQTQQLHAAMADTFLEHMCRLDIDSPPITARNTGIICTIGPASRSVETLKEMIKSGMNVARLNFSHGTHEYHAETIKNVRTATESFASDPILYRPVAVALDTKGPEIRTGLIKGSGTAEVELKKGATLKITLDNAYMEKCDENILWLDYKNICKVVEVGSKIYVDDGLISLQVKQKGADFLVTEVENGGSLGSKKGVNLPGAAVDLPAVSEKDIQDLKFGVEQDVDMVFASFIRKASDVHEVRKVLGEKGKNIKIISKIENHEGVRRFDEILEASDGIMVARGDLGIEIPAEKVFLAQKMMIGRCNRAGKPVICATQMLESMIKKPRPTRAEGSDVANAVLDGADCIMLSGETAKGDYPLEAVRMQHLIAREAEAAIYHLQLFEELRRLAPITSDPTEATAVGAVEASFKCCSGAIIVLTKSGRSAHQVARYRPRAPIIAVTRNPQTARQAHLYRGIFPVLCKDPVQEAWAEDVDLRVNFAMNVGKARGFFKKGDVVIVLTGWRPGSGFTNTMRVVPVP

For `CC(=O)Oc1c(C)c(C)c2c(c1C)CCC(C)(CCCC(C)CCCC(C)CCCC(C)C)O2` (stereo unspecified), the Potency entry in [1], in test [2] and in test [5] was “inactive” throughout. For the same molecule, the outcome in [3] was inactive. For the same molecule, in test [4], the activity change, negative = inhibition is 7.46% (inactive) and -0.674% (inactive). In addition, the max response is 1.52% and -6.76% in test [4] (setting [25]); 12.6% and -6.49% in test [4] (setting [26]).

With `CCN1CCC[C@@H]1CNC(=O)c1cc(S(N)(=O)=O)ccc1OC`, the activity change, negative = inhibition in [6] is 5.34% [at 38 µM] (inactive) and 0.665% [at 38 µM] (inactive); in [8], -3.07% [at 38 µM] (inactive) and -10.9% [at 38 µM] (inactive); in [4] it was 3.26% (inactive). The Potency result in test [7], in test [12], in [13], in test [14], in test [1] and in test [15] was “inactive” throughout. Moreover, the Potency result in test [16] and in test [17] was “inactive” each time. The activity, negative = inhibition in [9] is 26.6% [at 38 µM] (inactive). Besides, the Potency in [10] and in test [11] was > 46 µM (inactive) each time. In addition, the outcome in test [18], in [19], in test [20] and in test [21] was inactive. The max response in test [4] (setting [25]) is -12.9%; in test [4] (setting [26]) it was -11.7%.

As for `O=C(O)[C@H]1CCCN(CCC=C(c2ccccc2)c2ccccc2)C1`, the activity change, negative = inhibition in test [6] is 3.95% [at 38 µM] (inactive); in [8] it was -15.6% [at 38 µM] (inactive); in test [4] it was -4.66% (inactive). The Potency entry in [7] is “inactive and 31.6 µM (active)”; in [10] it was > 46 µM (inactive); in test [11], > 46 µM (inactive); in test [22] it was 7.94 µM (active). In addition, in [9], the activity, negative = inhibition was 26.3% [at 38 µM] (inactive). The Potency result in test [12], in [13], in test [14], in test [23] and in test [24] was “inactive” throughout. The molecule was called inactive in test [18], in [19], in test [20] and in [21]. The max response in [4] (setting [25]) was -22.7%; in test [4] (setting [26]), -26.7%.
